Laboratory results as given in PubChem BioAssay AID449762 (Southern Research Specialized Biocontainment Screening …, 2010).
Among all 330,000 compounds or so, about 1,900 (0.58%) were called active. About 4% were inconclusive and are not listed. These entries were drawn from the full list. Potency and affinity values are given separately. Values without a mark were called inactive. Cut-off read from the data, not from the text of the source: inconclusive = inhibition above about 70% without an active follow-up result; inactive = below that.

Assay: M. tuberculosis growth inhibition, HTS (AID 449762);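 note: bacterial growth assessed after seven days of incubation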
Settings: M. tuberculosis H37Rv growth inhibition, 7H9 media; at 25 µM; stronger effect = higher value

| SMILES | inhibition [%] |
| --- | --- |
| O=C(COc1ccc([N+](=O)[O-])cc1)NNC(=S)NC(=O)c1ccc(Br)cc1 | 10.5 |
| Cc1ccc(S(=O)(=O)N(C)c2ccc(OCC(=O)OCc3c(C)noc3C)cc2)cc1 | 47.9 |
| Cc1ccc(S(=O)(=O)N(C)c2ccc(OCC(=O)OCC(=O)N(CC#N)c3ccccc3)cc2)cc1 | 15.9 |
| CN1CC=C(c2c[nH]c3ccccc23)CC1 | -13.7 |
| COc1ccc2[nH]cc(C3=CCNCC3)c2c1 | 67.9 |
| CCOc1cc(C2C3=C(CC(C)(C)CC3=O)N(CCCOC)C3=C2C(=O)CC(C)(C)C3)ccc1OC | 1.22 |
| CC(=O)Nc1ccc2c(c1)nc1n2CCOC1 | 8.99 |
| Cc1ccc(N(CC(=O)Nc2cc(Cl)ccc2Oc2ccccc2)S(C)(=O)=O)cc1C | 13.8 |
| Cc1nn(-c2ccccc2)c(N)c1N=Nc1ccccc1 | -2.88 |
| Cc1nn(-c2ccccc2)c(N)c1N=Nc1ccc2ccccc2c1 | 56.7 |
| O=c1c2sccc2nc(SCc2ccc([N+](=O)[O-])cc2)n1Cc1ccccn1 | 4.82 |
| O=C(CSc1nnnn1-c1ccc2c(c1)OCCO2)N1CCc2ccccc21 | 5.18 |
| O=C(CCc1n[nH]c(=O)[nH]c1=O)N1CCOCC1 | -14.1 |
| CCCNC(=O)c1cccc(COc2ccccc2OC)c1 | 3.61 |
| Cc1nc2sccn2c(=O)c1S(=O)(=O)N1CCN(c2ccc(F)cc2)CC1 | 8.78 |
| Cc1nc2ccccn2c(=O)c1CCN1CCC(C(=O)c2ccc(F)cc2)CC1 | -4.74 |
| CCCNC(=S)N(Cc1cc2cc(C)ccc2n2nnnc12)CC(C)(C)CN(C)C | 18.8 |
| CNCCNC[C@H](Cc1cccc2ccccc12)NCCc1ccccc1 | -2.82 |
| CSCC[C@H](NC(=O)OC(C)(C)C)C(=O)NCC1CCC(C(=O)N[C@@H](Cc2ccccc2)C(=O)O)CC1 (stereo not given in full) | 2.33 |
| C=CCOc1ccccc1CNCCNC(=O)c1nonc1N | -4.17 |
| CCCCCOC(=O)Cn1c(SCC(=O)Nc2ccccc2)nc2c1c(=O)[nH]c(=O)n2C | -7.54 |
| O=C(c1cc([N+](=O)[O-])ccc1N1CCOCC1)N1CCN(S(=O)(=O)c2ccc(F)cc2)CC1 | -2.15 |
| C/C(=N/NC(=O)c1cc2ccccc2cc1O)c1ccco1 | 66.3 |
| C/C(=N\NC(=O)c1cc2ccccc2cc1O)c1cccs1 | -0.54 |
| N#CCCN(C(=O)COC(=O)c1nc(Cl)ccc1Cl)c1ccccc1 | -6.38 |
